PubChem BioAssay AID2284326 (EPA ToxCast)
Records with an inconclusive call do not appear. Activity calls are given as the source filed them. The calls were made as follows: active = hit-call score of the fitted dose curve at least 0.9, where 1 is the maximum; inconclusive = response in the unintended direction; inactive = score below 0.9.

Test system: TPO (gene 7173)
Experiment: CCTE_GLTED_hTPO: CCTE's human Thyroperoxidase (hTPO) Inhibition Assay, Great Lakes Toxicology and Ecology Division (GLTED) Lab
Procedure: CCTE_GLTED_hTPO is a cell-free, single-readout assay designed to test the inhibitory activity of chemicals toward human thyroperoxidase (TPO) protein. Uninhibited enzyme converts Amplex UltraRed to a fluorescent product. Measurements were taken 0.5 hour after chemical dosing in a 96-well plate. CCTE_GLTED_hTPO is the assay component measured from the CCTE_GLTED_hTPO assay. It is designed to make measurements of enzyme activity, a form of enzyme reporter, as detected with […] by Fluorescence technology.Data from the assay component CCTE_GLTED_hTPO was analyzed at the assay endpoint CCTE_GLTED_hTPO in the positive analysis fitting direction relative to DMSO as the negative control and baseline of activity. Using a type of enzyme reporter (the Amplex UltraRed assay), loss-of-signal activity can be used to understand decreased peroxidase activity in the presence of excess […]. To generalize the intended target to other relatable targets, this assay endpoint is annotated to the 'oxidoreductase' intended target family, where the subfamily is 'peroxidase'.
[…]

| Structure (SMILES) | AC50 | outcome |
| --- | --- | --- |
| O=C(O)C(F)(F)C(F)(F)C(F)(F)C(F)(F)C(F)(F)C(F)(F)C(F)(F)C(F)(F)Cl | 278 µM (active) |  |
| O=S(=O)(OCC(F)(F)F)C(F)(F)C(F)(F)C(F)(F)C(F)(F)F | 42.2 µM (active) |  |
| FC(F)=C(F)C(F)(F)C(F)(F)C(F)(F)C(F)(F)C(F)(F)C(F)(F)F | 30.9 µM (active) |  |
| O=C(Cl)C(F)(F)C(F)(F)C(F)(F)C(F)(F)C(F)(F)C(F)(F)F | 48.3 µM (active) |  |
| O=C(Cl)C(F)(F)C(F)(F)C(F)(F)C(F)(F)C(F)(F)C(F)(F)C(F)(F)C(F)(F)F |  | inactive |
| O=C(O)C(F)(F)C(F)(F)C(F)(F)C(F)(F)C(F)(F)C(F)(F)C(F)(F)C(F)(F)C(F)(F)C(F)F |  | inactive |
| O=C(Cl)C(F)(F)C(F)(F)C(F)(F)C(=O)Cl | 150 µM (active) |  |
| FC(F)(F)C(F)(F)C(F)(F)C(F)(F)C(F)(F)C(F)(F)C(F)(F)C(F)(F)CCS | 50 µM (active) |  |
| O=C(O)C(F)(OC(F)(F)C(F)(OC(F)(F)C(F)(OC(F)(F)C(F)(F)C(F)(F)F)C(F)(F)F)C(F)(F)F)C(F)(F)F (centres undefined) | 0.0612 µM (active) |  |
| CN(C(=O)C(F)(F)C(F)(F)C(F)(F)F)[Si](C)(C)C | 59.5 µM (active) |  |
| O=C(O)C(F)(OC(F)(F)C(F)(OC(F)(F)C(F)(F)C(F)(F)F)C(F)(F)F)C(F)(F)F (centres undefined) | 13.1 µM (active) |  |
| FC(F)(F)C(F)(F)C(F)(F)C(F)(F)C(F)(F)C(F)(F)CCS |  | inactive |
| O=S(=O)(Cl)C(F)(F)C(F)(F)C(F)(F)C(F)(F)C(F)(F)C(F)(F)C(F)(F)C(F)(F)F | 276 µM (active) |  |
| Cn1cc[nH]c1=S | 0.127 µM (active) |  |
